Abeta rescue: restores growth of yeast expressing A-beta42 peptide. hit rate 0.063% among 410,000. yeast expressing A-beta42, growth rescue, OD600, 48 h; response scale: 0% DMSO, 100% iron-clioquinol control. Potency, µM (top dose mostly 46.1 µM), hits mostly activators; further: nearly all actives have a fitted effect of over 55% in size
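Growth rescue measured by 600 nm absorbance after 48 h yeast culture at 30 C with compound. Values normalized between DMSO and an equimolar ferric chloride plus clioquinol control.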
TDP43 rescue: rescues yeast growth from TDP-43 toxicity | TDP-43 expressing yeast growth rescue, BacTiter-Glo, 24 h | Potency, µM (top dose mostly 46.1 µM), for the others: at the highest dose growth rescue (activation), most hits filed as activators | hit rate 1.8% among 410,000 | AID 652104; further: % of control where 0% means no effect; nearly all actives have a fitted effect of over 50% in size
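Galactose-induced TDP-43 yeast, OD600=0.02, compound pinned; 24 hr, 30 deg C; BacTiter-Glo luminescence for growth. Inhibitors of TDP-43 toxicity read as activators.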
aSyn rescue: inhibitors of alpha-synuclein toxicity in yeast; AID 652106; Potency, µM (highest dose often 46.1 µM), for the others: at the top dose growth rescue (activation), most hits filed as activators; hit rate 0.14% among 370,000; Yeast expressing alpha-synuclein, growth rescue, BacTiter-Glo, 24 h; further: % of control where 0% means no effect; nearly all actives have a fitted effect of over 65% in size
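Screening used galactose-induced yeast with toxic alpha-synuclein levels, exposed to compound for 24 hr at 30 deg C. Cell growth, read with BacTiter-Glo luminescence, gave the measured signal.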
Mito fusion act: inhibitors of mitochondrial division or activators of mitochondrial fusion; S. cerevisiae fusion-defective mutant growth rescue, CellTiterGlo 48 h; Potency, µM (top dose mostly 46.1 µM), inactives show at the top dose growth rescue (activation), usual class: activators; hit rate 0.23% among 320,000; AID 485298; further: % of control where 0% means no effect; nearly all actives have a fitted effect of over 45% in size
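S. cerevisiae fusion-defective temperature-sensitive mutants (e.g. fzo1-1, mgm1-5) grown 48 h at 37C in YPEG (ethanol/glycerol non-fermentable) medium with 23 nl compound per well; growth rescue read as CellTiterGlo luminescence.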
FUS suppressor: rescues growth of FUS-expressing yeast. S. cerevisiae FUS-expressing, growth rescue, OD600, 24 h. Potency, µM (doses to about 76.6 µM), most hits filed as activators. hit rate 0.24% among 390,000. AID 1347120;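 further: plate controls were DMSO vehicle for no effect and reference control for full effect; nearly all actives have a fitted effect of over 55% in size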
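Restored growth of FUS-toxic S. cerevisiae, read as 600 nm absorbance after 24 h at 30C in galactose medium (starting OD 0.005). Controls CP55940 and DMSO.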
Starred values were filed as active, the others as inactive; i = inactive; ? = inconclusive; . = no result shown; ! = not confirmed by another sample; [ ] = remark or other dose. Shown are actives, neighbours in structure and some others; about 2.2% of the full set was active somewhere. The call rests on the fitted dose curve; in most records, active means well fitted curve in the direction sought with a large enough effect; inconclusive means small, poorly fitted or top-dose-only effect, or another doubt; inactive means no such curve, though single readings can be large; an effect the other way counts as inactive or inconclusive. Potency means the concentration at half of the fitted maximal effect.

SMILES	Abeta rescue	TDP43 rescue	aSyn rescue	Mito fusion act	FUS suppressor
CC(=O)c1cccc(NC(=O)C2Cc3c(-c4ccccc4Oc4ccccc4)ccnc3O2)c1 (stereo not given)	i	?	7%	.	?
COc1ccc(Nc2nc(Cl)nc(Nc3ccc(OC)cc3OC)n2)c(OC)c1	i	5%	-3%	4%	i
Cc1ccc(C(=O)NNC(=S)NC(=O)COc2ccccc2)cc1	?	14%	?	2%	i
Cc1ccccc1CN1c2ccccc2S(=O)(=O)c2ccccc21	i	2%	.	.	i
COc1cc(C2NC(=O)c3ccccc3O2)cc(OC)c1OC (stereo not given)	i	8%	-16%	0%	i
CCOC(=O)C1=C(COC(=O)[C@H](C)NS(=O)(=O)c2ccc(NC(C)=O)cc2)NC(=O)NC1C (stereo not given in full)	i	5%	1%	-1%	i
O=C(O)C1=CC[C@@H](c2ccc(Cl)cc2)N(S(=O)(=O)c2ccc(Cl)cc2)[C@H]1c1cccc(Cl)c1	i	3%	1%	5%	i
Cc1ccc(S(=O)(=O)N2CCN(C(=O)COC(=O)CCOc3cc(C)ccc3C)CC2)c(C)c1	?	1%	10%	.	.
COc1ccc(-n2cc(-c3ccccc3)c3c(NC4CCCCC4)ncnc32)cc1	i	-3%	.	.	i
COc1ccccc1N1CCN(C(=O)c2ccc(-c3ccc(Cl)cc3)o2)CC1	i	16µM*	3%	?	?
S=C(Nc1ccc2nsnc2c1)NC1CCCCC1	i	13µM*	-13%	?	.
O=C1Cc2ccccc2N1c1ccccc1	i	?	5%	2%	i
CC1(C(=O)NS(=O)(=O)c2ccccc2Cl)CCN1C(=O)COc1ccc(Cl)cc1 (stereo not given)	i	10%	0%	.	i
COc1ccc(-c2nc(CCNC(=O)c3c(F)cccc3Cl)cs2)cc1	i	18µM*	.	.	i
Cc1cccc(OCCNc2ccc([N+](=O)[O-])cn2)c1	i	13µM*	2%	5%	i
COC(=O)C1=C(C)NC(C)=C([N+](=O)[O-])C1c1ccccc1C(F)(F)F (stereo not given)	i	13%	4%	13µM*	i
Clc1ccc(N2COC3c4cccc5cccc(c45)C32)cc1 (stereo not given)	i	10µM*	13%	14%	i
O=S(=O)(Nc1cccc2cccnc12)c1ccc2ccccc2c1	.	.	18µM*	.	.
CC(C)Cc1ccc(CN2C(C(C)C)C(=O)N(Cc3cn(CCC4OCCO4)nn3)CCS2(=O)=O)cc1 (stereo not given)	i	11µM*	8%	.	?
Cc1ccc2[nH]c(C(=O)N3CCCC(Nc4ccc(F)cc4)C3)cc2c1 (stereo not given)	i	22µM*	24%	9%	?
O=C(Nc1ccc(F)cc1)OCc1cn(Cc2cccc(F)c2)nn1	.	.	.	.	i
CCOC(=O)C1CCCN(C(=O)c2cccc(OC(F)(F)F)c2)CC1 (stereo not given)	i	14%	4%	.	i
COC(=O)NC(=S)Nc1ccc(Oc2ccc(Cl)cc2Cl)c(Cl)c1	i	18µM*	-19%	9%	i
Cc1ccc(N2CCN(C(=O)c3ccccc3F)CC2)c(C)c1	i	?	-20%	20%	i
COc1ccc(/C(N)=N/OC(=O)c2ccc3c(c2)OCO3)cc1	i	5.6µM*	-7%	6%	i
SMILES	Abeta rescue	TDP43 rescue	aSyn rescue	Mito fusion act	FUS suppressor
Cc1ccc(-c2cn3c(n2)sc2cc(C(=O)NCCCc4ccccc4)ccc23)c(C)c1	i	24%[9.22 µM]	.	.	i
CCn1c(COc2cccc(C)c2)nnc1SCC(=O)Nc1cccc(C(=O)OC)c1	i	20µM*	6%	3%	i
O=C(/C=C/c1ccc2c(c1)OCO2)c1ccco1	i	16µM*	10%	6%	.
Cc1cccc(NC(=O)C2C(c3ccccc3)C2(Cl)Cl)c1 (stereo not given)	i	22µM*	-37%	?	i
CCN(CC)/[N+]([O-])=N/OCOC(=O)C(C)c1ccc(CC(C)C)cc1 (stereo not given)	.	.	11%	.	.
Cc1ccc(-c2csc(NC(=O)c3c(C)noc3C)n2)s1	i	11µM*	-9%	.	.
CC(C)Oc1ccc(C2CC(=O)N(c3cccc(Br)c3)C2=O)cc1 (stereo not given)	i	20µM*	9%	-8%	i
CSc1ccccc1NC(=O)COC(=O)/C=C/c1ccco1	i	5µM*	1%	.	i
Cc1ccc(C)c(NC(=O)CNS(=O)(=O)c2ccc3[nH]c(=O)oc3c2)c1	.	.	.	.	i
CC(NC=O)c1nc2ccccc2n1CCc1ccccc1 (stereo not given)	i	5%	1%	-2%	i
O=C(CC[C@H]1O[C@@H](n2ccc(=O)[nH]c2=O)[C@H](O)[C@@H]1O)NCCc1c[nH]c2ccccc12	i	23%	3%	.	i
O=C1C=C[C@H]2CC[C@@H](O)[C@@H]1[C@@H]2Sc1ccccc1	.	.	.	.	i
CN=c1scc(-c2cccs2)n1/N=C/c1ccc(O)c(O)c1O	i	-10%[0.397 µM]	-43%	6%	32µM*
O=[N+]([O-])c1ccc(-c2ccc(/C=N/Nc3nc(N4CCCCC4)nc(N4CCCCC4)n3)o2)cc1	i	14µM*	-8%	4%	i
CC(=O)CSc1nc(N)c(C#N)c(-c2cccs2)c1C#N	i	9%	-5%	4%	i
Cn1ccc2c(-c3ccc(F)cc3)cc3c(c21)C1CCC3C1 (stereo not given)	i	0%	-20%	.	i
CCOc1ccc(OCc2ccc(C(=O)N(CC)CC)cc2)cc1	i	13µM*	-11%	?	i
CCNC(=S)N/N=C(\C)c1ccc(Cl)s1	i	?	0%	-14%	.
COc1ccc(-c2cc(C(F)(F)F)c3c(=O)n(-c4ccccc4)[nH]c3n2)cc1	i	8.9µM*	.	13%	i
Cc1ccc2ccc(C(Nc3ccccc3)c3ccc(C(C)C)cc3)c(O)c2n1 (stereo not given)	?	?	11µM*	.	i
COc1cc(OC)cc(C(=O)NC(=S)NNC(=O)Cc2cccs2)c1	i	13µM*	?	15%	i
CCOC(=O)C1(C)CCCN(C(=O)c2ccccc2C(F)(F)F)C1 (stereo not given)	i	16%	-3%	.	i
CCc1nnc(NC(=S)Nc2ccccc2)s1	?	13µM*	-9%	-3%	i
Cc1cccc(N2CCN(C(=O)COc3ccc4c(c3)CCC4)CC2)c1C	i	20%	8%	10%	.
